Results filed as inconclusive are left out. The source made the active and inactive calls. How the source made its calls: active means hit-call score of the fitted dose curve at least 0.9, where 1 is the maximum; inconclusive means response in the unintended direction; inactive means score below 0.9.
Assays:
[1] = target: Cellular tumor antigen p53 (Homo sapiens) (UniProt P04637); experiment: TOX21_p53_BLA_p2_ratio: Tox21 HCT-116 p53 Agonism Beta-lactamase Assay, Ratio, Phase 2 (AID 2283592)
Method in brief: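 An inducible beta-lactamase reporter in HCT116 cells signals p53 pathway activation. After 16 h chemical exposure at 37C, cells load CCF4-AM substrate for 2 h at room temperature; activity is the cleaved/uncleaved emission ratio relative to DMSO.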

[2] = TOX21_p53_BLA_p4_viability: Viability Assessment in the Tox21 HCT-116 p53 Agonism Beta-lactamase Assay, Phase 4 (AID 2283597);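 further: hits lower the luminescence signal meaning cytotoxicity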
Method in brief: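 Compound exposure of HCT116 cells lasts 16 h at 37C, 5% CO2, with DMSO stocks diluted 217-fold. Cellular ATP is then quantified by CellTiter-Glo luminescence after 30 min at room temperature.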

[3] = target: Cellular tumor antigen p53 (Homo sapiens) (UniProt P04637); experiment: TOX21_p53_BLA_p5_ratio: Tox21 HCT-116 p53 Agonism Beta-lactamase Assay, Ratio, Phase 5 (AID 2283599)
Method in brief: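 HCT-116 cells carrying a p53-inducible beta-lactamase reporter were seeded at 4000 cells/well and dosed after 5 h with compound in DMSO (217-fold dilution). After 16 h at 37C, CCF4-AM substrate was added for 2 h, and the 460/530 nm emission ratio was scored as gain-of-signal versus DMSO.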

[4] = TOX21_p53_BLA_p5_viability: Viability Assessment in the Tox21 HCT-116 p53 Agonism Beta-lactamase Assay, Phase 5 (AID 2283600)
Method in brief: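 Counter-readout for cytotoxicity: ATP-dependent luminescence from CellTiter-Glo, read in the beta-lactamase wells after 30 min at RT, following a 16 h compound exposure at 37C.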

[5] = target: Cellular tumor antigen p53 (Homo sapiens) (UniProt P04637); experiment: TOX21_p53_BLA_p4_ratio: Tox21 HCT-116 p53 Agonism Beta-lactamase Assay, Ratio, Phase 4 (AID 2283601)
Method in brief: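 HCT116 cells carrying an inducible beta-lactamase reporter were plated at 4000 cells/well, rested 5 h, then exposed to compounds in DMSO (217-fold dilution) for 16 h at 37C. CCF4-AM substrate was loaded 2 h at room temperature; 460/530 nm emission ratio scored gain-of-signal versus DMSO.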

PGR (gene 5241) [6] = target: PGR (gene 5241) (UniProt P06401); experiment: TOX21_PR_BLA_Followup_Antagonist_ratio: Tox21 HEK293 Progesterone Receptor (PR) Antagonism Beta-lactamase Follow-Up Assay, Ratio (AID 2283934)
Method in brief: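 PR-UAS-bla HEK293T cells, 3,000/well in 2% charcoal-stripped FBS, given compound plus 1nM R5020 agonist for 16 hr at 37C. Beta-lactamase FRET substrate 2 hours, ratio cleaved/uncleaved fluorescence; viability by CellTiter-Glo in same wells.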

[7] = TOX21_PR_BLA_Followup_Agonist_viability: Viability Assessment in the Tox21 HEK293 Progesterone Receptor (PR) Agonism Beta-lactamase Follow-Up Assay (AID 2283935);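 further: signal loss means lower viability so actives are cytotoxic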
Method in brief: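 PR-UAS-bla HEK293T cells in 2% charcoal-stripped FBS medium, plated 6 hr before compound addition, exposed 16 hr at 37C. Viability read by CellTiter-Glo ATP luminescence after 30 min at room temperature, in the same wells as the beta-lactamase readout.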

PGR (gene 5241) [8] = target: PGR (gene 5241) (UniProt P06401); experiment: TOX21_PR_LUC_Followup_Antagonist: Tox21 HEK293 Progesterone Receptor (PR) Antagonism Luciferase Follow-Up Assay (AID 2283938);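 further: curve fitted upward as signal gain over DMSO baseline despite antagonist label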
Method in brief: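 A follow-up to the PR bla screen using HEK293-PR-A-luc cells, multiplexed with cell viability to flag cytotoxicity. Reporter luminescence after 16 h compound exposure was analysed relative to DMSO.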

[9] = TOX21_PR_LUC_Followup_Antagonist_viability: Viability Assessment in the Tox21 HEK293 Progesterone Receptor (PR) Antagonism Luciferase Follow-Up Assay (AID 2283940)
Method in brief: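 HEK293-PR-A-luc cells kept in charcoal-stripped FBS medium were plated 5 h before compound addition, then exposed 16 h at 37C; viability read as cellular ATP by luciferase luminescence, loss of signal indicating cytotoxicity.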

[10] = TOX21_PR_LUC_Followup_Agonist_viability: Viability Assessment in the Tox21 HEK293 Progesterone Receptor (PR) Agonism Luciferase Follow-Up Assay (AID 2283941);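 further: loss of signal means cytotoxicity so actives lower viability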
Method in brief: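 HEK293-PR-A-luc cells, kept in 10% charcoal-stripped FBS medium, were treated with compounds for 16 h at 37C. Viability read as cellular ATP by luciferase-coupled luminescence; loss of signal indicates cytotoxicity.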

Measured: outcome

Chain of Cellular tumor antigen p53 (Homo sapiens) (P04637 whole entry, looked up): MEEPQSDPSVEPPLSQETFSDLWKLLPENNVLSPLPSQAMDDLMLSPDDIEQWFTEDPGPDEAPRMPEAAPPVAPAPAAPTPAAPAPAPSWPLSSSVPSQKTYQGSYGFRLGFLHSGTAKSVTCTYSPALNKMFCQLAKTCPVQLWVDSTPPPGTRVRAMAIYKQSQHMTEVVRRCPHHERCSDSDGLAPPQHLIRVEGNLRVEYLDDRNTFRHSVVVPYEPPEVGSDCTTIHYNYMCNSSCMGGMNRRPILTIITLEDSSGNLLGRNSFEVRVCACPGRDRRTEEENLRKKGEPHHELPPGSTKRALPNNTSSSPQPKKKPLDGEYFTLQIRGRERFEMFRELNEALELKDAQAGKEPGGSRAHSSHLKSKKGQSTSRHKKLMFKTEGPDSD
Chain of PGR (gene 5241) (P06401 whole entry, looked up): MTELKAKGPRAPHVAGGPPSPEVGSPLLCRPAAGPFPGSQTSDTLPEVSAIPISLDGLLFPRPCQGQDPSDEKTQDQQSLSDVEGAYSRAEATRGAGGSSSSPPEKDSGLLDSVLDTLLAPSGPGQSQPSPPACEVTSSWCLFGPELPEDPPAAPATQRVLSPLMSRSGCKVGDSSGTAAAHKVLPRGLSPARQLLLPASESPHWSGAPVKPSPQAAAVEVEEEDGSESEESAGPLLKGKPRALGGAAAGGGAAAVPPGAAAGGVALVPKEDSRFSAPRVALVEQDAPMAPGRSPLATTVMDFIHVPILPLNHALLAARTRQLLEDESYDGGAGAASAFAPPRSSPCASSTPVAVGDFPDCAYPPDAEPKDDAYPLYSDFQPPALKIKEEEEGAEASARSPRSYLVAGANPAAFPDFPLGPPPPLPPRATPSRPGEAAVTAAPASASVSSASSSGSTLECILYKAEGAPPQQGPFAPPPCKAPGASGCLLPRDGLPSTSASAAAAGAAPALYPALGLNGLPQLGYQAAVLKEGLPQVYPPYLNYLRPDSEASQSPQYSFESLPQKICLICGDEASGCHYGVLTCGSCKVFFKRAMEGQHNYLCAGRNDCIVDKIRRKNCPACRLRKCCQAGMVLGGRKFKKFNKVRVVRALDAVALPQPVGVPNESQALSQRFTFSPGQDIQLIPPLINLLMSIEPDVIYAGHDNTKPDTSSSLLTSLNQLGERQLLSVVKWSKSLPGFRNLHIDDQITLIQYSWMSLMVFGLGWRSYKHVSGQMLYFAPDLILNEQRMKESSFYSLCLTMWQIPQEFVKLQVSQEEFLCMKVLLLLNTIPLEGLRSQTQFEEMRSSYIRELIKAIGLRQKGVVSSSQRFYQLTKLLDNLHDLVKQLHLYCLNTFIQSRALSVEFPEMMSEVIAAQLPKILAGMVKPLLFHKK

Cl/C(=C\n1cncn1)c1ccc(Cl)cc1Cl
inactive: [1] | [2] | [3] | [4] | [5] | PGR (gene 5241) [6] | [7] | PGR (gene 5241) [8] | [9] | [10]

COC(=O)c1cccc(Cl)c1
inactive: [1] | [2] | [4] | [5]

Nc1ccc2cc(S(=O)(=O)O)ccc2c1
inactive: [1] | [2] | [3] | [5]

O=C(O)c1ccc(O)cc1O
inactive: [1] | [2] | [3] | [5]

O=C(O)CCNC(=O)c1ccc(N=Nc2ccc(O)c(C(=O)O)c2)cc1
inactive: [1] | [2] | [3] | [5]

OC(CCCN1CCCCC1)(c1ccccc1)c1ccccc1
inactive: [1] | [2] | [4]

Nc1nc(-c2ccc([N+](=O)[O-])cc2)cs1
inactive: [1] | [2] | [3] | [4] | [5]

CC(=O)NC(=O)c1ccccc1O
inactive: [1] | [2] | [3] | [4] | [5]

c1ccc2nccnc2c1
inactive: [1] | [2] | [3] | [4] | [5]

CCN(CC)C(=O)[C@]1(c2ccccc2)C[C@@H]1CN
inactive: [1] | [2] | [3] | [5]

CCn1ccnc1CC1COc2ccccc2O1 (configuration not stated)
inactive: [1] | [2] | [3] | [4] | [5]

CCCCCCCCCCCCCCCCCC(=O)OCCO
inactive: [1] | [2] | [3] | [4] | [5]

CC(C)(O)c1ccccc1
inactive: [1] | [2] | [3] | [5]

COc1ccc([C@@H]2CC(=O)c3c(O)cc(O[C@@H]4O[C@H](CO[C@@H]5O[C@@H](C)[C@H](O)[C@@H](O)[C@H]5O)[C@@H](O)[C@H](O)[C@H]4O)cc3O2)cc1O
inactive: [1] | [2] | [3] | [4] | [5]

O=C1NC(=O)[C@H]2[C@@H]1[C@@H]1C=C[C@H]2C1
inactive: [1] | [2] | [3] | [4] | [5]

CCC(CO)(CO)[N+](=O)[O-]
inactive: [1] | [2] | [4]

COc1cc(S(C)=O)ccc1-c1nc2ncccc2[nH]1 (configuration not stated)
inactive: [1] | [2] | [3] | [4] | [5]

CCCn1c(=O)[nH]c(=O)c2[nH]cnc21
inactive: [1] | [2] | [3] | [4] | [5]

CC(C)=CC(C)(C)C
inactive: [1] | [2] | [3] | [4] | [5]

COC(=O)CC[C@H](N)C(=O)O
inactive: [1] | [3]

CC(C)S
inactive: [1] | [3]

C1CCc2nnnn2CC1
inactive: [1] | [3]

CCCCCCCCCCCCCCCCBr
inactive: [1] | [3]

CC(C)c1ncc([N+](=O)[O-])n1C
inactive: [1] | [3] | [4]

CC(CO)CO
inactive: [1] | [2] | [5]

CO[C@]1(NC(=O)CSC(F)F)C(=O)N2C(C(=O)O)=C(CSc3nnnn3CCO)CO[C@H]21
inactive: [1] | [3]

O=CC1CC=CCC1 (configuration not stated)
inactive: [1] | [2] | [5]

CN1CCc2c(c3ccccc3n2Cc2ccccc2)C1
inactive: [1] | [2] | [5]
